HP1b binding inh = HP1-beta chromodomain-methylated histone interaction inhibition; hit rate 0.56% among 390,000; Potency, µM (highest dose often 114 µM), hits mostly inhibitors; AlphaScreen HP1-beta / biotin-H3K9me3 peptide binding; AID 540317; also: nearly all actives have a fitted effect of over 70% in size
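HP1-beta protein (50 nM final) preincubated 30 min at room temperature with biotinylated H3(1-18)K9me3 peptide (50 nM) in PBS pH 7.4, 0.01% Tween-20, then compound added for 30 min. AlphaScreen streptavidin donor/nickel chelate acceptor beads (10 ug/mL final), 30 min dark, luminescence read.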
JMJD2A Tudor = blocks the human JMJD2A Tudor domain | O75164 | AlphaScreen JMJD2A-Tudor / H3K4me3 peptide binding | Potency, µM (highest dose often 114 µM), hits mostly inhibitors | hit rate 4.4% among 390,000; also: nearly all actives have a fitted effect of over 50% in size
L3MBTL1 block = inhibitors of human L3MBTL1; Q9Y468; Potency, µM (highest dose often 57.1 µM), most hits filed as inhibitors; AID 485360; AlphaScreen L3MBTL1–H3K9me1 peptide binding; hit rate 0.66% among 230,000; also: nearly all actives have a fitted effect of over 60% in size
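L3MBTL1 (50 nM) pre-complexed 30 min with biotinylated H3(1-15)K9me1 peptide (75 nM), then compounds added for 30 min at room temperature; AlphaScreen streptavidin donor/nickel chelate acceptor beads (10 ug/mL final) read after 30 min dark incubation.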
G9a block = inhibitors of human histone lysine methyltransferase G9a; G9a H3K9 monomethylation, AlphaScreen, 2 h; hit rate 8.8% among 350,000; AID 504332; Potency, µM (doses to about 102 µM), most hits filed as inhibitors; also: nearly all actives have a fitted effect of over 75% in size
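AlphaScreen read-out: biotin-H3K9 peptide (500 nM) methylation by 20 nM enzyme with 20 uM SAM, 2 h at room temperature after 15 min compound preincubation; anti-monomethyl H3K9 antibody plus donor/acceptor beads, 10 min dark.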
GLS inhibitor = blocks human kidney-isoform glutaminase activity; GLS enzymatic activity, qHTS titration; O94925; Potency, µM (series often up to 45.5 µM), most hits filed as inhibitors; hit rate 0.21% among 410,000
Target sequence (O94925 whole entry, looked up, canonical isoform): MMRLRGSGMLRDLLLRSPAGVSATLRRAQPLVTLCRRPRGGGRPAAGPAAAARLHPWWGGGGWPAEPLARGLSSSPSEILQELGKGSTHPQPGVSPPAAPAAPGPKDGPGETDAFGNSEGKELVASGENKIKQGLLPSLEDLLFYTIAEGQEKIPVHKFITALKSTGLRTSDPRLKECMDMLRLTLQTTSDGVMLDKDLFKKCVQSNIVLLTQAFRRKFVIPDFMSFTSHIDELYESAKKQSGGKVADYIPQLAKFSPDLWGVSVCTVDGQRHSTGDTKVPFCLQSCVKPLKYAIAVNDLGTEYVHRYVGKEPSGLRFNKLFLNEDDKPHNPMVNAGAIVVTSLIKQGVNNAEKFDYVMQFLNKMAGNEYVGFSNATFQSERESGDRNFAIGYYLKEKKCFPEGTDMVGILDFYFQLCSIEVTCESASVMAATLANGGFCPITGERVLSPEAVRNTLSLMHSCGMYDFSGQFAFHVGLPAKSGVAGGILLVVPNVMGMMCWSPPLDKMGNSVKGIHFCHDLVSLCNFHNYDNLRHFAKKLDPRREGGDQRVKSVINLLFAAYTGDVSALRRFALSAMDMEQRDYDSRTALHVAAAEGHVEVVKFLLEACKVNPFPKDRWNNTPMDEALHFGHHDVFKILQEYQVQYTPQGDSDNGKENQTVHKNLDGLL
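hKGA in 45 mM KH2PO4 pH 8.2, 0.02% Tween-20 with pin-transferred compounds; 1 mM L-glutamine (stock) plus glutamate oxidase/HRP/Amplex Red coupling added. Fluorescence read initially and after 30 min at RT.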
BAZ2B inh = BAZ2B (human) inhibition; AlphaScreen BAZ2B-H3K14Ac peptide displacement; Potency, µM (series often up to 114 µM), actives largely listed as inhibitors; hit rate 4.4% among 360,000; AID 504333; also: nearly all actives have a fitted effect of over 60% in size
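In this displacement format the biotinylated H3(5-23) peptide acetylated at Lys14 serves as ligand at 50 nM, with BAZ2B at 50 nM in PBS pH 7.4 containing 0.01% Tween-20. Donor and acceptor beads are 10 ug/mL final.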
Numbers stand for hits; - = inactive; ? = inconclusive; . = no result shown; ! = a repeat was not active; [ ] = another dose, or the depositor's remark. Compounds with a hit are over-represented: about 10% of the library has one in this group of screens. Calls follow the shape of the dose curve; as a rule, active = well fitted curve in the direction sought with a large enough effect; inconclusive = small, poorly fitted or top-dose-only effect, or another doubt; inactive = no such curve, though single readings can be large; an effect the other way counts as inactive or inconclusive.

SMILES	HP1b binding inh	JMJD2A Tudor	L3MBTL1 block	G9a block	GLS inhibitor	BAZ2B inh
Cc1ccc(S(=O)(=O)C(CNC(=O)C(=O)NCCc2ccccc2)c2cccs2)cc1 (stereo not given)	-	-	.	-	-	-
C[C@]12CC[C@@H]3c4ccc(O)cc4CC[C@H]3[C@@H]1CCC2OC(=O)CCC1CCCC1 (stereo not given in full)	.	.	.	-	-	.
O=C(O)CCN1C(=O)C2C3CC(C2C1=O)C1C(c2ccccc2)c2sc(=O)n(-c4ccccc4)c2SC31 (stereo not given)	-	-	.	45µM	-	?
Cc1ccc(C(=O)N/C(=C/c2ccco2)C(=O)N2CCC(C)CC2)cc1	-	-	.	18µM	-	-
COCCCN1C(=O)C(=O)/C(=C(/O)c2ccc3c(c2)OCCO3)C1c1ccc(C(=O)OC)cc1 (stereo not given)	-	?	-	-	-	-
CCN(CC)c1ccc(NC(=O)c2ccc(S(=O)(=O)N3CCOCC3)cc2)cc1	?	45µM	-	.	-	.
CO[C@@H]1[C@@H]2OP(=O)(O)OC[C@H]2O[C@H]1n1c(Sc2ccc(Cl)cc2)nc2c(N)ncnc21	.	.	.	-	.	.
CC1=C(C(=O)OCc2ccccc2)C(c2ccc([N+](=O)[O-])cc2)NC(=O)N1CCCCCC(=O)O (stereo not given)	-	-	-	?	-	-
CCOC(=O)N1CCN(C(=O)CCCn2c(=S)[nH]c3ccc(Br)cc3c2=O)CC1	-	-	.	10µM	-	-
Cc1ccc(C(=O)Nc2ccc3c(c2)N(C)C(=O)c2ccccc2S3)cc1	-	-	.	-	-	-
CCc1ccccc1NC(=O)Cn1c(C(=O)OC)cc2oc(C)cc21	-	-	.	-	-	-
O=S(=O)(Nc1cccnc1)c1ccccc1	-	50µM!	.	-	-	-
COc1ccc2[nH]c(=S)[nH]c2c1	-	56µM	-	4.5µM	-	-
CC(=O)N(/C=C1\SC(=S)N(c2ccccc2)C1=O)c1ccccc1	-	?	-	?	-	?
CC(C)c1ccc(NC(=O)C2CCC(CNS(=O)(=O)c3ccc4c(c3)CCCC(=O)N4)CC2)cc1 (stereo not given)	-	-	.	-	-	-
COC(=O)/C=C1\N/C(=N\c2nc(C)cc(C)n2)N(c2ccc(C)c(C)c2)C1=O	-	28µM	-	?	-	-
Clc1ccc(SCCn2cncn2)cc1	?	45µM	.	?	-	?
O=C(O)c1cc(O)c2c(c1)[C@@H]([C@H]1c3cc(C(=O)O)cc(O)c3C(=O)c3c(O[C@@H]4O[C@H](CO)[C@@H](O)[C@H](O)[C@H]4O)cccc31)c1cccc(O[C@@H]3O[C@H](CO)[C@@H](O)[C@H](O)[C@H]3O)c1C2=O	1.3µM	0.89µM	0.11µM	.	1.8µM	.
COc1ccc(C2C3=C(CCCC3=O)NC3=C2C(=O)c2ccccc23)cc1 (stereo not given)	?	50µM	-	.	-	35µM
CCCOCC(O)CCc1n[nH]c(=S)n1-c1ccccc1 (stereo not given)	-	50.1µM	-	.	-	-
Cc1nnc(SCc2ccc([N+](=O)[O-])cc2)o1	-	13µM	-	-	?	?
O=C(CCCn1c(=O)c2ccccc2n(CC(=O)Nc2cccc(Cl)c2)c1=O)NCc1ccc2c(c1)OCO2	-	-	.	-	-	-
COc1ccc(/C=C/c2nc(C#N)c(N3CCC(C(N)=O)CC3)o2)cc1OC	-	-	.	-	-	-
CCN(CC)c1nn2c(=O)c(C(=O)NCc3ccc(OC)cc3OC)cnc2s1	-	-	.	-	-	-
CC1(C)CC(=O)C2=C(C1)NC(Nc1nc3ccccc3o1)=NC2c1cccc(F)c1 (stereo not given)	-	-	.	.	.	.
SMILES	HP1b binding inh	JMJD2A Tudor	L3MBTL1 block	G9a block	GLS inhibitor	BAZ2B inh
COc1ccccc1C(=O)Oc1c(Sc2ccccc2)c(C)nn1-c1ccccc1	-	-	.	-	-	-
CC(=O)c1cccc(NC(=O)CSc2ccc(-c3ccco3)nn2)c1	-	?	.	31.6µM	-	-
O=C(NNS(=O)(=O)c1ccccc1)c1cccc(F)c1	-	-	-[2.29 µM]	-[0.501 µM]	-	56µM
COC(=O)c1sc(S(=O)(=O)NCC(=O)O)c(C(=O)OC)c1C	-	-	-	70.8µM	-	?
Nc1ccc2c(c1)Cc1cc(N)c(Cl)cc1-2	?	44.7µM	.	.	-	.
O=C(O)CCc1ccc(-c2ccc(Br)cc2)n1-c1ccc(O)cc1	?	?	.	45µM	-	40µM
CC(=O)N=Cc1c(C)c(C#N)c(=O)n(C)c1O	-	-	.	45µM	-	-
Cc1ccc2nc(C3CCN(C(=O)c4ccco4)CC3)[nH]c2c1	-	?	-	56µM	-	?
CCCCCCCCCc1nc2sc3c(c2c(=O)n1NC(=O)c1ccccc1[N+](=O)[O-])CC(C)(C)OC3	-	?	-	71µM	-	-
COc1cc([N+](=O)[O-])ccc1-c1ccc(/C=C2\C(=O)ON=C2c2ccccc2)o1	-	?	.	.	-	.
COc1cc(C(=O)NNC(=S)NC(=O)c2ccccc2C)cc(OC)c1OC	-	-	-	?	-	-
CCCN1CCN(CC2=C(C(=O)OCC)C(c3ccc(OC(C)C)cc3)NC(=O)N2)CC1 (stereo not given)	-	-	.	-	-	.
CCc1ccc(-c2nc(CS(=O)CC(=O)NCCc3ccccc3)c(C)o2)cc1 (stereo not given)	-	-	.	79.4µM	-	-
COc1cc(NC(=O)N(Cc2ccco2)C2CCN(C(C)=O)CC2)cc(OC)c1OC	-	-	.	-	-	?
Cc1ccc(OCCSc2nc3ccc(NC(=O)c4ccc5c(c4)OCO5)cc3s2)cc1	-	-	.	-	-	-
COc1ccc(-c2cc(C(=O)OCc3ccccn3)c3ccccc3n2)cc1	-	20µM	.	?	-	?
Cc1cc(C(=O)CSc2nc3ccc(Cl)cc3[nH]2)c(C)n1Cc1ccco1	-	-	.	.	-	.
O=C(NCc1ccccn1)c1cc(-c2ccc(-c3ccccc3)cc2)nc2ccccc12	-	?	-	3.2µM	-	?
Cc1cc(C)cc(N=Cc2[nH]c3ccc(Br)c(Cl)c3c2O)c1	?	?	-	13µM	-	?
O=[N+]([O-])c1ccc(Cl)c(S(=O)(=O)Nc2ccc(-c3ccc(N4CCCC4)nn3)cc2)c1	-	-	-	50.1µM	-	-
Cc1ccc(-c2ccc(CCC(=O)O)n2-c2ccc(O)cc2)cc1	-	?	-	?	-	?
CCn1nc(-c2ccccc2)c(-c2ccccc2)c(C(=O)Nc2nc(C)c(C(=O)N(C)C)s2)c1=O	-	-	.	-	-	?
CN(Cc1ccccc1)S(=O)(=O)c1ccc(NC(=S)NC(=O)C(C)(C)C)cc1	-	-	-	3.2µM	-	-
COc1ccc(C(=O)C2CCCN(Cc3cccn3-c3cccnc3)C2)cc1OC (stereo not given)	-	-	-	-	-	-
CCOC(=O)c1cc(-c2ccccc2)n(CCC(=O)Nc2ccc(OC)c(Cl)c2)c1C	-	-	.	-	-	-
COc1cccc(CNC(=O)CCCN2C(=O)CSc3c2c(C)nn3-c2ccccc2)c1	-	-	.	-	-	-
Cc1ccc2oc3c(c(=O)c2c1)C(c1cccc(Br)c1)N(Cc1ccco1)C3=O (stereo not given)	-	-	-	-	-	-
FC(F)(F)c1ccc(Cl)c(N/N=C/c2ccc(N3CCOCC3)s2)c1	-	?	-	4µM	-	-

Source: PubChem (National Center for Advancing Translational Sciences (NCATS))
